Data reported in PubChem BioAssay AID449762 (Southern Research Specialized Biocontainment Screening …, 2010).
About 1,900 (0.58%) of roughly 330,000 compounds were called active. Inconclusive results (about 4%) are left out. Only a sample is shown. Measured potencies and affinities stand elsewhere. A number with no mark means an inactive call. Cut-off read from the data, not from the text of the source: inconclusive = inhibition above about 70% without an active follow-up result; inactive = below that.

assay: M. tuberculosis growth inhibition, HTS (AID 449762);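 note: bacterial growth assessed after seven days of incubation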; conditions: M. tuberculosis H37Rv growth inhibition, 7H9 media; at 25 µM; hits give high values

Row | SMILES | inhibition [%]
1 | Clc1ccc2nc(-c3ccncc3)cc(-c3ccccc3)c2c1 | 3.77
2 | Cc1ccc2nc(-c3ccc(NS(C)(=O)=O)cc3)cc(-c3ccccc3)c2c1 | 0.07
3 | COc1ccc(S(=O)(=O)N2CCN(C(=O)c3ccco3)CC2)cc1C(C)(C)C | -13.2
4 | Cc1cccc(Sc2ccc([N+](=O)[O-])cc2[N+](=O)[O-])n1 | 19.9
5 | Cc1cc(C)nc(Sc2ccc([N+](=O)[O-])cc2[N+](=O)[O-])n1 | 0.29
6 | C/C(=C\C(=O)c1ccc(C)o1)Nc1ccc(C(=O)O)cc1C | -5.52
7 | COc1ccc(OC)c(N/C(C)=C/C(=O)c2ccc(C)o2)c1 | 5.43
8 | Cc1ccn2c(-c3csc(NCc4ccco4)n3)c(C)nc2c1 | 7.31
9 | Cc1nc2sccn2c1-c1csc(NCc2ccccc2)n1 | 54.7
10 | O=C(COC(=O)CCN1C(=O)c2ccccc2C1=O)Nc1ccccc1[N+](=O)[O-] | -0.89
11 | Cc1ccc(NC(=O)C2C3/C=C\CCCCC32)cc1 (stereo unspecified) | -6.56
12 | O=C(Nc1ccccc1)C1C2/C=C\CCCCC21 (stereo unspecified) | 5.24
13 | Cc1cc(F)ccc1S(=O)(=O)N1CCCOC1CNC(=O)C(=O)NC1CCCCC1 (stereo unspecified) | -6.82
14 | CCOC(=O)N1CCN(c2c(NCCCN3CCCCCC3)c(=O)c2=O)CC1 | 1.01
15 | CCOC(=O)/C(=N/Nc1ccccc1)N1CCCc2ccccc21 | 0.18
16 | CCOC(=O)/C(=N/Nc1ccccc1OC)N1CCCc2ccccc21 | 0.45
17 | Cc1ccc(S(=O)(=O)Cc2sc3ccccc3[n+]2C)cc1 | -1.05
18 | COc1ccc(NC(=O)C(CC(=O)O)Cc2ccccc2)cc1 (stereo unspecified) | -9.83
19 | Cc1ccc(SCCNC(=O)/C=C/c2ccc(Cl)cc2)cc1 | -7.24
20 | CC(=O)c1ccc(-c2ccc(/C=C(/Sc3n[nH]c(C)n3)C(=O)O)o2)cc1 | -2.81
21 | Cc1nc(S/C(=C/c2ccc(-c3ccc(C(=O)O)cc3)o2)C(=O)O)n[nH]1 | -0.51
22 | CCCN1CCN(C(=O)c2ccc(CS(=O)c3ccc(Cl)cc3)o2)CC1 (stereo unspecified) | -5.84
23 | Cc1ccc(C(=O)N(c2ccccn2)C(C)c2ccco2)cc1C (stereo unspecified) | 6.78

Row | SMILES | inhibition [%]
24 | Cc1ccc(Nc2nc(CSc3n[nH]c(N)n3)cs2)cc1 | 0.79
25 | c1ccc(-c2nc(CSc3nnc(-c4cccs4)o3)cs2)cc1 | 3.49
26 | CCc1ccc(NC(=O)C(NS(=O)(=O)c2ccc3c(c2)CCN3C(C)=O)C(C)C)cc1 (stereo unspecified) | 0.33
27 | Cc1ccc(Nc2nc(N)c3ccccc3n2)cc1Cl | 11.2
28 | CCN(CC)c1nc(Nc2ccc([N+](=O)[O-])cc2)nc(N(CC)CC)n1 | 6
29 | Cc1ccc(NC(=O)c2ccsc2)cc1NS(C)(=O)=O | -6.89
30 | C=CCc1c(C)nc(C)nc1N/N=C/c1ccc([N+](=O)[O-])cc1 | -6.42
31 | O=C(Cn1c(=O)c2cccn2c2cccnc21)N1CCN(c2ccc(Cl)cc2)CC1 | 0.96
32 | CN1CCN(C(=O)CCn2c(=O)c3cccn3c3cccnc32)CC1 | 6.95
33 | Cc1ccc(CN2CCC(c3nc4ccc(Cl)cc4[nH]3)CC2)cc1 | 2.51
34 | Cc1cc2nc(C3CCN(Cc4nnnn4Cc4ccccc4)CC3)[nH]c2cc1C | 34
35 | CC(=O)Nc1ccc(SCC(=O)Nc2sccc2C#N)cc1 | -2.99
36 | O=C(OCC(=O)c1c[nH]c2ccccc12)c1cncc(Br)c1 | -0.17
37 | O=C(OCC(=O)c1c[nH]c2ccccc12)c1ccc(Br)o1 | 5.56
38 | CCOC(=O)c1c(NC(=O)c2ccccc2C(=O)O)sc2c1CCC2 | -2.86
39 | CCOC(=O)c1c(NC(=O)c2ccccc2C(=O)O)sc2c1CCCC2 | -6.92
40 | CCN1CCN(CC(O)COc2ccc(C)c(C)c2)CC1 (stereo unspecified) | 4.44
41 | COC(=O)c1sccc1NC(=O)c1ccccc1C(=O)O | 1.76
42 | CCn1nc(NC(=O)c2ccncc2)c2cc3ccc(C)cc3nc21 | 4.05
43 | CCn1nc(NC(=O)c2ccncc2)c2cc3ccccc3nc21 | 2.23
44 | O=C(Nc1ccccc1C(=O)O)c1cc(S(=O)(=O)N2CCCCC2)c(Cl)cc1Cl | -1.16
45 | CCn1c2ccc(CC(=O)O)cc2c2cc(CC(=O)O)ccc21 | -11.4
46 | COc1ccc(NC(=O)CN2CCN(CC(=O)Nc3ccccc3F)CC2)c(OC)c1 | -3.25
